Measured values: PubChem BioAssay AID435005 (Broad Institute, 2010)
The whole screen tested about 300,000 compounds, of which about 2,400 (0.8%) were called active.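 Rule for the calls: active = Every replicate reaches about 75%, or at least half do and their mean reaches it too (limit read from the data); inconclusive = At least half of replicates reach the limit but their mean does not; inactive = Under half of replicates reach the limit.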 Many of the other results were omitted from the sample, so actives are more common in it than they were.

test: INS-1E beta cell survival under cytokines – luminescence, primary screen (AID 435005); details: INS-1E cytokine-induced death, ATP luminescence, 48 h; stronger effect = higher value; percent of positive-control rescue, neutral wells zero; concentration not given here;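 note: 0% = cytokine-treated negative control wells and 100% = positive control rescue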

SMILES	protection from apoptosis
Fc1ccccc1COc1cccc2cccnc12	-7.41% (inactive)
Cc1ccc(NC(=O)Cn2cnc3c(OCc4ccccc4)ncnc32)cc1C	-4.68% (inactive)
O=C(CNC(=O)c1ccco1)NNC(=O)c1ccc(Br)cc1	-6.27% (inactive)
Cc1noc(C)c1C(=O)N1CCOCC1	-4.19% (inactive)
CCOC(=O)N1CCN(C(c2cccnc2)c2ccc3cccnc3c2O)CC1 (centres undefined)	35.8% (inactive)
CCOC(=O)c1ccc(NC(=O)c2cccnc2)cc1	112% (active)
CCn1c(/C=C/c2ccc([N+](=O)[O-])o2)nc2ccccc2c1=O	104% (active)
COC(=O)C1=C(C)N(Cc2ccccc2)C(=NCCCOC(C)C)N[C@H]1c1ccccc1	11.4% (inactive)
C=CCC[C@H](Cc1ccc(F)cc1)C(=O)OC[C@@H](Cc1c[nH]c2ccccc12)NC(=O)[C@H](CC=C)CC(=O)N[C@H](CO)Cc1ccccc1	-1.63% (inactive)
CC(=O)NCCC(=O)Nc1nc(-c2ccc3c(c2)OCCO3)cs1	-3.86% (inactive)
C[C@H]1COC(=O)[C@H](CC(=O)OC(C)(C)C)C/C=C\C[C@@H](CC(=O)N[C@H](CO)Cc2ccccc2)C(=O)N1	0.417% (inactive)
O=C(c1cccc(Cl)c1)N1CCN(Cc2ccccc2)CC1	-9.96% (inactive)
O=C(CSc1nnc(N2CCOCC2)n1-c1cccc(F)c1)N1CCN(c2ccccn2)CC1	-0.686% (inactive)
CSc1ncccc1C(=O)NCC(c1ccco1)N1CCCCC1 (centres undefined)	-20.2% (inactive)
CC(=O)c1ccc(NC(=O)CSc2nc3ccccc3c(=O)n2CCCN2CCOCC2)cc1	-12.1% (inactive)
COc1cc(OC)cc(C(=O)N[C@H](C(=O)NNC(=O)c2ccc(Br)cc2)C(C)C)c1	-4.34% (inactive)
O=C1/C(=C\c2cccnc2)CN(Cc2ccccc2)C/C1=C\c1cccnc1	83.8% (active)
COc1ccc(C2=Nn3c(nnc3-c3ccccc3OC)SC2)cc1OC1CCCC1	31.3% (inactive)
Cc1ccc(SCc2c(C(=O)N/N=C/c3cccnc3)nnn2-c2nonc2N)cc1	-3.56% (inactive)
Oc1ccccc1/C=N/n1c(-c2cccs2)n[nH]c1=S	-8.28% (inactive)
Cn1nccc1C(=O)NC1CCCc2c1cnn2-c1ccc(F)cc1F (centres undefined)	132% (active)
COc1ccccc1OCCNC(=O)C(CCSC)NC(=O)COc1ccccc1 (centres undefined)	-1.66% (inactive)
CCCc1nnc(SCC(=O)Nc2ccc(C(=O)OCC)cc2)o1	1.98% (inactive)

SMILES	protection from apoptosis
CCOC(=O)Cn1c(-c2cccnc2Cl)nc2ccccc21	-2.69% (inactive)
CCOCCCNc1nc(-c2ccccc2)nc2ccccc12	4.15% (inactive)
COc1ccc(-c2c(C#Cc3ccsc3)c3cc(-c4ccc(CN5CCOCC5)cc4)ccc3n2C)cc1	-5.34% (inactive)
CS(=O)(=O)c1ccc2nc(NC(=O)c3ccc(N4CCCC4=O)cc3)sc2c1	2.56% (inactive)
C/C(=N\NC(=O)Cc1ccc(F)cc1)c1ccc(F)cc1	-1.1% (inactive)
Cc1cc(NC(=O)COC(=O)/C=C/c2ccc(C)o2)no1	-0.145% (inactive)
CCCCCCSc1ccc(-c2nc3ccc(Cl)cn3c2NCc2ccccc2)cc1	-14.3% (inactive)
CCCCCCc1cc2cc(-c3nnc(-c4ccccc4)o3)c(=O)oc2cc1O	119% (active)
CCOC(=O)c1c(-c2ccc(C)cc2)csc1/N=C(\C)C1=C(O)c2ccccc2C1=O	-5.12% (inactive)
CCCCCCSc1ccc([C@@H]2[C@H]3C(=O)N(CC)C(=O)[C@H]3[C@]3(C(=O)OC)CCCCN23)cc1	2.19% (inactive)
Cc1nc(Cl)cc(N/N=C/c2ccccc2)n1	0.482% (inactive)
Cc1ccc(C)c(S(=O)(=O)N2CCN(C(=O)Nc3ccccc3)CC2)c1	-4.43% (inactive)
Cc1cc(C(=O)NNC(=O)c2ccccc2O)c(C)o1	-1.18% (inactive)
CCn1c(=O)c([N+](=O)[O-])c(NCc2ccc3c(c2)OCO3)c2ccccc21	1.81% (inactive)
CC(C)(C)NS(=O)(=O)NC(=O)C1=C(N2CCCC2)COC1=O	-7.92% (inactive)
Cc1csc2nc(COC(=O)c3cccc(N(C)C)c3)cc(=O)n12	0.447% (inactive)
CC1Cc2ccccc2N1C(=O)CSc1nc2ccccc2o1 (centres undefined)	104% (active)
COc1cc(/C=C/C(=O)OCC(=O)c2ccccc2)cc(OC)c1OC	-3.69% (inactive)
O=C(N[C@@H]1C/C=C\C[C@@H](CC(=O)N(CCO)Cc2ccccc2)C(=O)N[C@H](Cc2ccccc2)COC1=O)OCC1c2ccccc2-c2ccccc21	50.5% (inactive)
COc1ccc(S(=O)(=O)N(C)C[C@H]2Oc3c(NC(=O)Nc4ccc5c(c4)OCO5)cccc3C(=O)N([C@H](C)CO)C[C@@H]2C)cc1	2.68% (inactive)
COc1cc(C(=O)NC2CCN(C)CC2)ccc1Nc1ncc2c(n1)N(C1CCC(O)CC1)CCC(=O)N2C (centres undefined)	-0.596% (inactive)
CN(C)C(=O)COC(=O)c1cccc(S(=O)(=O)N2CC3(C)CC2CC(C)(C)C3)c1 (centres undefined)	-3.78% (inactive)
Cc1ccc(C2CC(c3cccc(Br)c3)n3nc(N)nc3N2)cc1 (centres undefined)	91.3% (active)

SMILES	protection from apoptosis
Cc1cc(S(=O)(=O)NC2CCCCC2)ccc1OCC(=O)NCc1cccnc1	6.11% (inactive)
NC(=O)c1c(Nc2nc3c(F)cccc3s2)sc2c1CCCC2	-4.14% (inactive)
CCN(CC)CCOc1ccc2c(c1)C(=NNC(=O)c1ccccn1)c1cc(OCCN(CC)CC)ccc1-2	107% (active)
Cc1ccc(-c2csc(NC(=O)C3=COCCO3)n2)cc1C	98.3% (active)
NS(=O)(=O)c1ccc(CNC(=O)c2cccc(S(=O)(=O)N3CCc4ccccc43)c2)cc1	1.37% (inactive)
O=C(NCCc1ccco1)c1ccc(OCc2cn3ccccc3n2)cc1	1.94% (inactive)
COc1ccc(S(=O)(=O)N2CCOCC2)cc1NC(=O)CSc1nnc(NC2CC2)s1	0.467% (inactive)
COc1ccccc1NC(=O)COC(=O)CNC(=O)C1CCCCC1	-4.98% (inactive)
CC(=O)Nc1ccc(S(=O)(=O)NCC(=O)OCC(=O)c2ccc[nH]2)cc1	0.385% (inactive)
CC(C)n1cnc2c(NCc3ccccc3)cc(N[C@@H](CO)Cc3ccccc3)cc21	135% (active)
Cc1ccc2nc(-c3ccc(NC(=O)c4cccnc4)cc3)oc2c1	106% (active)
Cc1cc(=O)[nH]c(SCC(=O)N2c3ccccc3CC2C)n1 (centres undefined)	-8.13% (inactive)
CC(=O)C[C@H](O)CC(=O)[C@@H]1OC(=O)[C@@H](C)C/C=C\Cc2ccccc21	-6.43% (inactive)
Cc1ccc(S(=O)(=O)N(C)C)cc1NC(=O)CN1c2cccc3cccc(c23)S1(=O)=O	-0.228% (inactive)
CC(=O)Nc1ccc(S(=O)(=O)Nc2ccc(N3CCOCC3)c(F)c2)cc1	2.71% (inactive)
CC(C)OCCCNC(=O)c1cc(Sc2ccc(F)cc2)nc2ccccc12	0.00619% (inactive)
C/C(=N\NC(=O)c1ccccc1C)c1ccc(N2CCOCC2)cc1	-16.8% (inactive)
COc1cccc(NC(=O)COC(=O)c2ccc3ccccc3n2)c1	-5.49% (inactive)
Cc1cc(-c2n[nH]c(=S)n2/N=C/C(Br)=C/c2ccccc2)n[nH]1	84.8% (active)
O=C(Nc1ccccc1Cl)/C(Cl)=C(\Cl)S(=O)c1ccccc1 (centres undefined)	123% (active)
C[C@@H]1CN([C@@H](C)CO)C(=O)c2cc(NC(=O)C3CC3)ccc2O[C@H]1CN(C)C	0.593% (inactive)
O=C(NC(Nc1nc2ccc([N+](=O)[O-])cc2s1)(C(F)(F)F)C(F)(F)F)c1ccccc1	118% (active)
CC(C)CC(=O)N1CCN(Cc2cccc(Cl)c2)CC1	3.65% (inactive)

SMILES	protection from apoptosis
COC(=O)C1=C(C)NC(=S)NC1c1ccc(OCC(=O)N2CC(C)OC(C)C2)c(OC)c1 (centres undefined)	0.55% (inactive)
O=C(COc1ccccc1F)NNC(=O)c1cc(Br)ccc1Cl	4.16% (inactive)
COc1cccc(/C=N/NC(=O)c2[nH]nc3c2CCc2ccccc2-3)c1O	82.2% (active)
CC(C)OCCCNc1ncnc2c1[nH]c1ccc(F)cc12	104% (active)
COc1cc(Cl)c(C)cc1NC(=O)CSc1nnc(CN2CCCC2)o1	2.22% (inactive)
COc1ccc(-c2nc3cnccn3c2NC2CCCCC2)cc1-c1cccc(Cl)c1	-8.81% (inactive)
O=C(N/N=C/c1ccccc1O)/C(=C/c1ccccc1)CCO	85.8% (active)
COc1ccc(NS(=O)(=O)c2cc(NC(=O)c3ccc(S(=O)(=O)N(C)C)cc3)ccc2N2CCOCC2)cc1	5.26% (inactive)
O=[N+]([O-])c1ccc(O)c(/C=N/Nc2ccccc2[N+](=O)[O-])c1	36.9% (inactive)
COc1ccc(-c2csc(NC(=O)COC(=O)Cc3ccc(Cl)cc3Cl)n2)cc1	2.13% (inactive)
CCOC(=O)c1ccc(-c2ccc(C(=O)Nc3cccnc3)o2)cc1	3.72% (inactive)
CCOC(=O)COc1ccc([N+](=O)[O-])cc1	-8.02% (inactive)
Cc1nc2ccccc2cc1OCc1ccc(F)cc1	95.4% (active)
COc1cc(/C=C/C(=O)Nc2ccc(OC)c(S(=O)(=O)N3CCOCC3)c2)ccc1OCC#N	4.79% (inactive)
COC(=O)[C@]1(CC(C)C)N[C@H](c2ccc(SC3CCCCC3)cc2)[C@@H]2C(=O)N(C)C(=O)[C@@H]21	2.66% (inactive)
COc1ccccc1-c1sc2ccccc2c1C#CC1(O)CCCCC1	-12% (inactive)
Nc1nonc1-n1nnc(C(=O)N/N=C/c2cc(Br)ccc2O)c1CSC1=NCCS1	86.6% (active)
COc1ccc(NC(=O)CN(C)CC(=O)Nc2cccc(C(F)(F)F)c2)cc1	-3.94% (inactive)
Cc1ccc(/C=C/C(=O)OCC(=O)NCc2ccc(Cl)cc2)o1	0.631% (inactive)
O=C(Nc1ccon1)c1nc[nH]c1C(=O)NCc1ccccc1	2.59% (inactive)
